HT1080-NT tox – qHTS for induction of synthetic lethality in tumor cells producing 2HG: qHTS for the HT-1080-NT fibrosarcoma cell line. Potency, µM (highest dose often 46.1 µM), for the others: at the top dose activity, negative = less viability, hits mostly cytotoxic. hit rate 1.6% among 360,000. HT-1080-NT fibrosarcoma viability, CellTiter-Glo ATP luminescence, 48 h;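 further: NT is the 2HG producing partner of a matched IDH1 knockdown line; potency means the concentration at half of the fitted maximal effect; 0% = DMSO-treated cells and -100% = media-only wells without cells; nearly all actives have a fitted effect of over 55% in size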
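HT-1080-NT fibrosarcoma cells (2HG-overproducing), 750 cells/well in RPMI with 5% FBS, dosed after 2 h and incubated 48 h at 37C. CellTiter-Glo luminescence normalized to DMSO and no-cell wells; concentration-response curves fitted and classed.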
TDP1 cell CPT – qHTS for Inhibitors of human tyrosyl-DNA phosphodiesterase 1 (TDP1): qHTS in cells in presence of CPT; hit rate 12% among 420,000; chicken DT40 Tdp1-/-;hTDP1 cells + 20 nM CPT, ATP luminescence, 48 h; Potency, µM (titrated, usually from 46.2 µM), inactives show top-dose activity change, negative = growth inhibition, actives largely listed as inhibitors; AID 686979, 2013; further: potency means the concentration at half of the fitted maximal effect; nearly all actives have a fitted effect of over 55% in size
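Chicken DT40 Tdp1-/- cells complemented with human TDP1, 400 cells/well, exposed to compounds plus 20 nM camptothecin for at least 48 h at 37 C; viability read as ATP content by CellTiter-Glo luminescence.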
HT1080 IDH1KD tx – qHTS for induction of synthetic lethality in tumor cells producing 2HG: qHTS for the HT-1080-IDH1KD cell line; Potency, µM (series often up to 46.1 µM), inactives show at the highest dose activity, negative = toxicity, most hits filed as cytotoxic; HT-1080 IDH1 knockdown viability, ATP luminescence, 48 h; hit rate 2% among 360,000; AID 686971, 2013;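 further: potency means the concentration at half of the fitted maximal effect; 0% = DMSO wells and -100% = cell-free medium wells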
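Assay cells: HT-1080 with IDH1 knockdown, 750 per well, RPMI/5% FBS. Exposure: 48 h at 37 °C following 2 h pre-incubation. Read: CellTiter-Glo luminescence; fitted concentration-response, curve class assigned.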
DT40 TDP1 no CPT – qHTS for Inhibitors of human tyrosyl-DNA phosphodiesterase 1 (TDP1): qHTS in cells in absence of CPT. DT40 Tdp1-/- hTDP1 cells, no CPT, ATP luminescence, 48 h. Potency, µM (top dose mostly 46.2 µM), without a hit: at the top dose activity change, negative = growth inhibition, actives largely listed as inhibitors. hit rate 15% among 420,000. AID 686978, 2013; further: potency means the concentration at half of the fitted maximal effect; nearly all actives have a fitted effect of over 55% in size
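Seeded 400 DT40-hTDP1 cells/well (vehicle DMSO, no 20 nM CPT); pinned compounds; ≥48 hr at 37 °C; CellTiter-Glo luminescence as viability measure.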
IL1B secr inh – qHTS for Inhibitors of Inflammasome Signaling: IL-1-beta AlphaLISA Primary Screen | THP-1 LPS/ATP IL-1B secretion, AlphaLISA, 16 h; active compounds read low | hit rate 4.7% among 360,000 | AID 743279, 2014 | activity change, % at 57.5 µM; in the data active means activity change below about -50%; inconclusive means mostly about -30% to -49%
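Secreted IL-1B measured by AlphaLISA bead assay after 16 h compound exposure of THP-1 cells; compounds (final up to 57.5 uM) added 1 h before LPS (250 ng/mL) and ATP (1.25 mM) stimulation; lower signal means less secretion.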
Numbers without * were called inactive; ? = inconclusive; · = not tested or not shown; ! = a repeat was not active; [ ] = another dose, or the depositor's remark. This is a sample that favours compounds with a hit; in the whole collection about 19% have one here. Unless noted, the call rests on the fitted dose curve; in most records, active means well fitted curve in the direction sought with a large enough effect; inconclusive means small, poorly fitted or top-dose-only effect, or another doubt; inactive means no such curve, though single readings can be large; an effect the other way counts as inactive or inconclusive. Unless noted, on the % scale 0 is the no-effect control and ±100 the full control effect.

SMILES | HT1080-NT tox | TDP1 cell CPT | HT1080 IDH1KD tx | DT40 TDP1 no CPT | IL1B secr inh
COc1ccc(NC(=O)N2CC[C@@]3(CCCN(S(C)(=O)=O)C3)C2)cc1 | · | -1.7% | · | -1.6% | ·
COc1ccc(-n2nc(C(C)=O)c(=O)[nH]c2=O)cc1 | -0.9% | 6.3% | 0.7% | -23.8% | -0.4
O=C(Nc1cccc(NC(=O)c2ccccc2Cl)c1)c1ccco1 | 7.5% | -27.0% | 1.7% | -12.5% | -2.4
CCc1nc2oc3cc(OC)ccc3c(=O)c2c(=O)n1Cc1ccccc1 | 3.3%[9.24 µM] | ? | -20.7% | ? | -1.0
CC/C(=N\O)c1ccc(O)c(OC)c1 | 11.1% | 1.0% | -2.2% | -19.3% | -13.5
Cc1cc([N+](=O)[O-])nn1CCCC(=O)Nc1cccc(Cl)c1Cl | 1.3% | -14.5% | 3.7% | -21.5% | -12.2
Cc1cccc(C2N=C(N)Nc3nc4ccccc4n32)c1 (stereo unspecified) | 1.0% | 0.7% | -10.3% | -16.6% | -13.3
CCN(CC)S(=O)(=O)c1ccc(N2CCOCC2)c(NC(=O)c2cc(-c3ccccn3)nc3ccccc23)c1 | ? | 13µM* | -16.9% | 9.2µM* | -28.7
O=C(O)CN1C(=O)C2(OCCCO2)c2ccccc21 | 13.4% | 2.0% | 3.5% | 5.3% | 5.2
CC(=O)c1ccc(N2CCN(C(=O)c3nn(C)c4c3CS(=O)(=O)c3ccccc3-4)CC2)cc1 | 8.5% | ? | -1.6% | ? | -9.6
O=C(Nc1cc(Br)ccc1O)c1cnn2c(C(F)F)cc(C3CC3)nc12 | -9.7% | -13.1% | -11.0% | 16.4µM* | 6.1
Cc1ccc(CNC(=O)Cn2ccn(-c3cc(C)cc(C)c3)c(=O)c2=O)cc1 | · | -1.6% | · | -17.9% | ·
CCOC(=O)C1CCN(S(=O)(=O)c2ccc3c(c2)CCCN3C(C)=O)CC1 | 1.9% | -5.8% | -5.4% | -18.2% | 73.2
CCOC(=O)c1ccc(NC(=O)c2cc3c(=O)n(C)c4ccccc4c3n2C)cc1 | · | 25.2% | · | 0.0% | ·
CCCS(=O)(=O)NCCc1csc(-c2ccc(OC)c(OC)c2)n1 | -5.1% | ? | -5.5% | ? | ?
COc1ccc(C(=O)N2CCc3cc(OC)c(OC)cc3C2COc2ccc3c(C)cc(=O)oc3c2)c(OC)c1 (stereo unspecified) | · | 1.7% | · | -20.6% | ·
Cc1ccccc1CCNC(=O)c1cc(C2CC2)nc2c1cnn2C(C)C | -10.7% | 20.6µM* | -0.1% | ? | -23.7
COc1ccc(OC)c(C(=O)c2ccc(C(=O)c3cc(OC)ccc3OC)cc2)c1 | -3.6% | ? | 0.0% | ? | -75.1*
COC(C[C@@H](O)C[C@@H](O)[C@@H](C)OCc1ccccc1)OC | -3.1% | -6.4% | 2.7% | 0.9% | -2.4
Oc1ccc(NC(=S)N=Nc2c(O)[nH]c3ccc(Br)cc23)cc1 | ? | -77.8% | 20.6µM* | 23.1µM* | -63.6*
CCOC(=O)c1c(C)[nH]c(C)c1C(=O)COC(=O)c1nn(CC)c(=O)c2ccccc12 | -0.3% | -20.2% | -2.6% | -20.8% | 6.1
CCN1CCN(C(=O)CCc2nnc(CCc3ccc(OC)cc3)o2)[C@@H](C)C1=O | 6.0% | 0.7% | 6.2% | 2.5% | 0.7
O=C(CNCCC1=CCCCC1)Nc1ccccc1N1CCCCC1 | -4.9% | ? | ? | ? | -7.9
Cc1ccc(Cc2nc3ccccc3nc2SCC(=O)N2CCCCC2C)cc1 (stereo unspecified) | · | 14.6µM* | · | 23.1µM* | ·
COc1cc(Cl)c(C)cc1Nc1c2c(nc3ccccc13)CCC2 | · | 2.06µM* | · | 1.46µM* | ·
SMILES | HT1080-NT tox | TDP1 cell CPT | HT1080 IDH1KD tx | DT40 TDP1 no CPT | IL1B secr inh
COc1ccc(/C=C/C(=O)c2ccccn2)cc1 | ? | 20.6µM* | ? | ? | ?
CC(C)n1c(C(=O)OCC(=O)NCc2ccc3c(c2)OCO3)cc2sccc21 | ? | ? | -0.4%[9.24 µM] | ? | 32.7
COc1ccc(N(C)S(=O)(=O)c2cccc(C(=O)Nc3nc(C)cs3)c2)cc1 | 5.4% | -57.4% | 2.5% | -54.1% | 0.0
Fc1ccc2[nH]c3c(N4CCN(c5ccccc5)CC4)ncnc3c2c1 | ? | 5.17µM* | 20.6µM* | 4.61µM* | -55.4*
C#CCSc1nc(=O)c2cccnc2n1-c1ccc(C)cc1 | -3.2% | 5.17µM* | -2.1% | 5.8µM* | 25.8
N/C(=N\OC(=O)c1cc([N+](=O)[O-])ccc1Cl)c1cccnc1 | 19.1% | ? | 21.2% | ? | -100.8*
Cc1ccc2cc(CCl)c(Cl)nc2c1 | 17.4% | 16.4µM* | 3.1% | 20.6µM* | 15.7
COc1ccc(N2CCN(C(=O)c3nn(C)c4c3CS(=O)(=O)c3ccccc3-4)CC2)cc1 | 9.8% | 23.1µM*! | 23.1% | ? | 17.6
CCc1ccc(-c2cn3c(n2)sc2cc(C(=O)NCCc4ccc(OC)cc4OC)ccc23)cc1 | · | 23.1µM* | · | 16.4µM* | ·
CCOc1ccc(NC(=S)N2CCC(c3ccc(C)cc3)C2)cc1 (stereo unspecified) | 4.9% | ? | -2.4% | 13µM* | -9.7
O=C(CS(=O)(=O)c1cccc2nsnc12)Nc1cc(F)ccc1F | · | -6.0% | · | -13.6% | ·
CCC(=O)NC(Cc1ccccc1)c1nc2ccccc2[nH]1 (stereo unspecified) | 5.1% | 7.1% | 1.2% | 0.2% | -4.0
C=CCn1c(SCC(=O)c2ccc(O)c(O)c2)nnc1-c1cccc(Cl)c1 | -12.3% | 14.6µM* | -2.4% | 14.6µM* | -6.3
COc1ccccc1-c1ccc2c(c1)C(C)(Cc1cccc(F)c1)C(=O)N2 (stereo unspecified) | ? | ? | ? | ? | 42.0
Cc1cc(C(C)(C)C)cc(C)c1C(=O)O | 13.9% | 8.7% | 0.6% | 2.8% | -7.1
COc1ccc(/C(C)=N/N=C(N)N)c(OC)c1 | -2.9% | 18.4µM* | -12.3% | -25.6% | 5.7
O=C(N[C@H]1CCC(=O)N([C@H](CSc2ccc(Br)cc2)Cc2ccccc2)CC1)OCc1ccccc1 | 0.0% | ? | -1.3% | 18.4µM* | -22.8
CCN1CCN(c2cc(C)c3cc(NC(=S)NCCN(C)C)ccc3n2)CC1 | -20.2% | ? | ? | 20.6µM* | -51.8*
O=c1c2ccccc2nc(COc2ccccc2)n1/N=C/c1ccc(O)cc1O | -26.4% | ? | ? | 23.1µM* | 204.1
